Screening results as filed in PubChem.
A selection: hits, their analogues and other compounds. The true share with any hit is near 7.7%.
HCMV antiviral: blocks human cytomegalovirus replication. HFF cells, HCMV-luciferase reporter, 72 h; hits give low values. 410,000 tested, 4.5% active. activity change, negative = inhibition, % at 57.5 µM; in the data active = activity change below about -60%; inconclusive = no clear call, values can overlap the other calls; inactive = above about -39%
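Human foreskin fibroblasts infected with luciferase-reporter HCMV at MOI 1 PFU/cell, compounds at two doses. Luciferase measured 72 h post infection; normalized to buffer-only basal and Salinomycin (10uM) controls.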
FMDV inh: antivirals against foot and mouth disease virus; FMDV antiviral cell-based qHTS; 410,000 tested, 1.2% active; Potency, µM (titrated, usually from 57.9 µM), inactives show top-dose activity change, negative = inhibition, actives largely listed as inhibitors; calls by dose curve; tested in HEK293T cells; also: read-out not given here; potency is read from the fitted curve at half-maximal effect; nearly all actives have a fitted effect of over 45% in size
RE007 growth inh: less growth of the S. pombe RE007 Vpr strain; S. pombe RE007 Vpr strain, BacTiter-Glo ATP luminescence, 24 h; Potency, µM (series often up to 92.2 µM), inactives show at the highest dose activity change, negative = less growth, actives largely listed as inhibitors; 360,000 tested, 0.21% active; active = well fitted falling curve with a large enough effect; inconclusive = small, poorly fitted or top-dose-only effect; inactive = no such curve, though single readings can be large or run the other way; also: potency is read from the fitted curve at half-maximal effect; nearly all actives have a fitted effect of over 50% in size
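Fission yeast strain RE007, carrying one chromosomally integrated HIV-1 vpr copy, was seeded at OD 0.01 in PMG+AL medium with 23 nL pinned compound. After 24 h at 30 °C and 99% humidity, viability was read by BacTiter-Glo luminescence.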
Giardia FBPA inh: blocks Giardia fructose-bisphosphate aldolase activity; A8B2U2; purified Giardia FBPA; Potency, µM (series often up to 59.6 µM), for the others: top-dose activity, negative = inhibition, most hits filed as inhibitors; 290,000 tested, 0.71% active; AID 2451; also: potency is read from the fitted curve at half-maximal effect; nearly all actives have a fitted effect of over 55% in size
Target sequence (A8B2U2 whole entry, looked up): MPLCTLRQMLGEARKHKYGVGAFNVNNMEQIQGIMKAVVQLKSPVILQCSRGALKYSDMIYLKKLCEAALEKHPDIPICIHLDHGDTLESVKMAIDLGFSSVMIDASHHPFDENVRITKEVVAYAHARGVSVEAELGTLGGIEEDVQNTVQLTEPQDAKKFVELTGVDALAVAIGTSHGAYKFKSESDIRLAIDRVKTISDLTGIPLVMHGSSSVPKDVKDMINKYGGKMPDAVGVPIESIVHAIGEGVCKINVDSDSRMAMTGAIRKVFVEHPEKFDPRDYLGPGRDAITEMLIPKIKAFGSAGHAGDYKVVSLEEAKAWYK
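Giardia FBPA (40 nM reagent) was preincubated 10 min at RT with compound (up to 57.5 uM final), then substrate plus GAPDH/TPI/NAD/arsenate coupling system with diaphorase/resazurin was added; resorufin fluorescence (525/598 nm) was read after 20 min.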
Sm TGR block: S. mansoni TGR enzyme inhibition; Potency, µM (series often up to 114 µM), for inactives: top-dose activity change, negative = inhibition, actives largely listed as inhibitors; 360,000 tested, 3% active; Q962Y6; purified TGR, DTNB reduction, TNB absorbance 405 nm; AID 485364; also: potency is read from the fitted curve at half-maximal effect; nearly all actives have a fitted effect of over 60% in size
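Kinetic colorimetric format: TGR-catalysed, NADPH-driven DTNB reduction monitored via TNB absorbance. Enzyme dispensed at 20 nM; compound exposure 15 min at room temperature before reaction start.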
Tb PYK inh: blocks Trypanosoma brucei pyruvate kinase; TbPYK enzyme, Kinase-Glo Plus ATP luminescence, 45 min; Potency, µM (highest dose often 76.8 µM), for the others: at the top dose activity, negative = inhibition, usual class: inhibitors; 410,000 tested, 0.12% active; AID 624173; also: potency is read from the fitted curve at half-maximal effect; nearly all actives have a fitted effect of over 50% in size
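Enzyme and substrate buffer are dispensed first and compound is pin-transferred. ADP at 130 uM final then starts the reaction, which runs 45 min at room temperature. Detection reagent is added for 10 min before luminescence is imaged.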
* hit, by the source's call; u = inconclusive; x = no result shown; ! = repeats disagree; [ ] = another dose, or the depositor's remark. Unless noted, calls follow the shape of the dose curve; as a rule, active = well fitted curve in the direction sought with a large enough effect; inconclusive = small, poorly fitted or top-dose-only effect, or another doubt; inactive = no such curve, though single readings can be large; an effect the other way counts as inactive or inconclusive. % is scaled to controls: 0 for no effect and ±100 for the full control effect.

SMILES | HCMV antiviral | FMDV inh | RE007 growth inh | Giardia FBPA inh | Sm TGR block | Tb PYK inh
N[C@@H](Cn1cc(I)c(=O)n(Cc2ccc(C(=O)O)cc2)c1=O)C(=O)O | x | -4% | x | -13% | x | x
O=C(COc1ccc(Cl)cc1)N1CCCC1 | 40 | 21% | -4% | -1% | -23% | -5%
CCCCC[C@H](C)N1C[C@H](COCc2ccccc2)Oc2cc(N3CC[C@@H](N(C)C)C3)ccc2S1(=O)=O | -101* | 3% | 24% | x | x | 2%
O=C(/C=C/c1ccco1)OCC(=O)c1ccc(OC(F)F)cc1 | -34 | 4% | -11% | x | 22µM* | -11%
CCOc1ccc(CCNC(=O)/C=C/c2ccco2)cc1OCC | -6 | -28% | 22% | x | 6.3µM* | -17%
O=C(Cn1cccn1)N1CCOc2c(cc(-c3ncc(C(F)(F)F)cc3Cl)cc2OCC2CCCO2)C1 (stereo not given) | x | -16% | x | x | x | x
CCn1cc(/C=C(\NC(=O)c2cc(OC)c(OC)c(OC)c2)C(=O)NCCCn2ccnc2)c2ccccc21 | -104* | -12% | x | x | 5% | -1%
CCCSc1cc(OC)c(CCN)cc1OC | x | x | x | x | x | 3%[157 µM]
CCC(=O)Nc1cccc(C(=O)c2ccccc2)c1 | -18 | x | -7% | 5% | -2% | -2%
CC(C)(C)c1ccc(CSc2cnn(C(C)(C)C)c(=O)c2Cl)cc1 | -78* | u | 0% | 6% | -10% | -16%
COc1ccc(NC(=S)Nc2cccnc2)c(OC)c1 | -34 | 17% | -7% | -6% | u | 2%
CCc1ccc2occ(CC(=O)Nc3ccccc3C(F)(F)F)c2c1 | 7 | -17% | x | x | 0% | -9%
COc1ccccc1OCC(=O)N/N=C/C=C/c1ccc([N+](=O)[O-])o1 | -38 | -27% | -10% | -2% | 45µM* | -4%
COc1ccc(OC)c(NC(=O)CS(=O)(=O)Cc2ccccc2)c1 | -38 | -7% | -2% | 2% | -1% | 2%
Cc1c(C(=O)Nc2ccc(F)c(C(F)(F)F)c2)sc2nc(-c3ccccc3)cn12 | -98* | -9% | x | x | 0% | -2%
O=[N+]([O-])c1ccc(/C=N/Nc2nc(N3CCCCCC3)nc(N3CCCCCC3)n2)o1 | -11 | u | -12% | -23% | -33% | -5%
O=C(NC(=S)NCc1ccco1)c1ccc(Br)cc1 | -37 | 60% | u | u | 50µM* | -10%
CCCCN(C)C(=O)c1[nH]c(C(F)(F)F)nc1-c1ccccc1 | -15 | -18% | -7% | x | x | 3%
CCN(CC)CCNC(=O)c1ccc(Cn2c(SCc3ccccc3)nc3cccnc32)cc1 | 21 | 20% | x | x | 37% | -17%
CN1CC=C2C(C#N)=C(N)C(C#N)(C#N)C(CCc3ccccc3)C2C1 (stereo not given) | x | -6% | 6% | u | -16% | 3%
Nc1nc(N)c2cc([N+](=O)[O-])ccc2n1 | -14 | -12% | 9% | x | x | -3%
Cc1cc(C)cc(NC(=O)C(=O)NCC(c2cccnc2)N2CCN(c3ccccc3)CC2)c1 (stereo not given) | -1 | -4% | x | x | 6% | -2%
COc1cc(NC(=O)c2ccc(S(=O)(=O)N(C)c3ccccc3)cc2)cc(OC)c1 | -79* | -11% | -11% | x | x | -3%
COc1ccc(N2CCN(C(=O)CN=C3NS(=O)(=O)C(c4ccc(C)cc4)=C3C)CC2)cc1 | -61* | -25% | -2% | -15% | -1% | -8%
O=C(O)c1cccc(-n2c(/C=C/c3ccc([N+](=O)[O-])cc3)nc3ccccc3c2=O)c1 | -62* | -20% | 19% | -3% | 3% | 3%
SMILES | HCMV antiviral | FMDV inh | RE007 growth inh | Giardia FBPA inh | Sm TGR block | Tb PYK inh
O=C(Cn1nc(CNc2ccc(Br)cc2)[n+]2c1CCCCC2)c1ccc([N+](=O)[O-])cc1 | -92* | -12% | 6% | -6% | 50µM* | -6%
COc1ccc(Cc2noc(CN3CCN(c4ccc(Cl)cn4)CC3)n2)cc1OC | -32 | 13µM* | -4% | -2% | x | -1%
COc1cccc(/C=C/C(=O)OCC(=O)c2c[nH]c3ccccc23)c1OC | -17 | 25µM* | -1% | 1% | 0% | -13%
CCCCCCNC(=O)Nc1ccc(S(=O)(=O)Nc2ccc(CCNC[C@H](O)COc3ccc(O)cc3)cc2)cc1 | x | x | x | 3% | x | x
C#CCOCCOCCOCCNc1nc(N2CCN(C(=O)[C@H](CCCCN)n3cc([C@@H](N)C(C)CC)nn3)CC2)nc(N2CCN(C(=O)[C@H](CCCCN)n3cc([C@@H](N)CC(C)C)nn3)CC2)n1 (stereo not given in full) | u | -14% | -8% | -1% | 40µM* | 2%
CC(C)C[C@H](NC(=O)c1nc[nH]c1C(=O)NC(c1ccccc1)c1ccccc1)C(=O)OC(C)(C)C | -63* | -19% | 10% | -16% | 5% | 0%
COCCCNC(=O)CCCN1C(=O)CCn2nc(-c3cn(C)c4ccccc34)cc21 | 10 | -13% | x | x | 4% | 4%
Cc1cc(C)c2sc(N3CCN(C(=O)C4CC4)CC3)nc2c1 | 48 | 41% | x | x | 4% | 2%
CCN(C(=O)COc1cc(=O)n(C)c2ccccc12)c1cccc(Cl)c1 | -90* | -29% | 0%[3.69 µM] | -5% | -4% | x
CCOC(=O)C1CCCN(C(=O)c2ccccc2)CC1 (stereo not given) | -22 | -11% | 0% | x | x | 1%
N#Cc1cccc(-c2nc(NCc3ccccc3)c3ccccc3n2)c1 | x | -17% | x | 1% | x | x
O=C1OC(c2ccc(F)cc2)=C/C1=C\c1ccc(O)cc1 | 25 | 35% | -15% | 23% | 13µM* | -4%
Fc1ccccc1NC(=S)Nc1cccnc1 | 15 | 13% | -5% | -11% | 16µM* | 0%
CN(C)S(=O)(=O)c1ccc(Cl)c(C(=O)Nc2cccc3ncccc23)c1 | 15 | -18% | -9% | -1% | -6% | 2%
CCOc1cc(C(c2c(O)nc(SC)[nH]c2=O)c2c(O)nc(SC)[nH]c2=O)ccc1O | 20 | -10% | 0% | x | x | u
Cc1[nH]c2c(C)cccc2c1CC(=O)O | -13 | -12% | 8% | -8% | -33% | -2%
Cc1ccc(S(=O)(=O)/C(=C/Cl)NC(=O)c2ccccc2)cc1 | -66* | 14µM* | 0% | -6% | 40µM* | -17%
CC(C)(C)OC(=O)N1CCC(c2c(C(=O)N3CCN(C(=O)c4ccco4)CC3)cnn2-c2cccc(F)c2)CC1 | u | -14% | x | x | 1% | -22%[15.4 µM]
O=C(Nc1cccc(S(=O)(=O)N2CCCCCC2)c1)c1cc(=O)c2ccccc2o1 | -5 | 20µM* | -7% | -3% | -4% | 6%
